From PubChem BioAssay (NCI) come the findings set out here.

The structures appear in SMILES notation. Where “and” joins values, the source holds several entries; their conditions need not be identical. Equal values may be shown once. About 83,000 compounds went through this panel and 20% of them were active in at least one assay; those are over-represented in the sample as a whole.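 Compound tested at a single concentration for 48 hours in 96-well plates; a percent growth value below 10 was scored as active.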 Calls of active or inactive are those of the source.

The experiment deals with MDA-MB-468 breast. Description: NCI-60 one-dose screen, 48 h (100 = growth as untreated, 0 = no growth, -100 = all killed). Conditions: 10 µM unless noted.
In the case of `Cc1ccc(C(=O)CSc2nnc(-c3ccc(-c4ccc(Cl)cc4)nc3C)o2)cc1`, the growth was 94.9% (inactive).
For `CCN1CCN(C(=O)[C@@]2(C)CC[C@]3(C)CC[C@]4(C)C(=CC(=O)[C@@H]5[C@@]6(C)CC[C@H](OCCC#N)C(C)(C)[C@@H]6CC[C@]54C)[C@@H]3C2)CC1` the value was 90.9% (inactive).
For `O=C(CN1CCCCC1)Sc1nnc2sc3ccccc3n12` the value was 97.1% (inactive).
For `O=S(=O)(Nc1ccccc1)C1CCCCC1` the value was 110% (inactive) and 107% (inactive); for `CCNC(=O)Oc1ccc(/C(=C(/C)c2ccc(OC)cc2)c2ccc(OCCN3CCCCCC3)cc2)cc1`, 38.3% (inactive); for `COCCn1cc(-c2nc(-c3c[nH]c4ncccc34)cs2)c2ccccc21`, -7.09% (active).
In the case of `COc1cccc(/C=C/c2c(C(=O)O)cccc2[N+](=O)[O-])c1OC`, the growth was 108% (inactive).
For `COc1cc(C2CC(c3ccccc3)=NN2C=O)ccc1Oc1nc2c(c(=O)n(C)c(=O)n2C)n1C` (stereo unspecified) the value was 63.9% (inactive); for `CN1CCC[C@@H]1CCO[C@](C)(c1ccccc1)c1ccc(Cl)cc1`, -10.5% (active).
For `O=C1/C=C/[C@@H](O)[C@@H]2C[C@@H](O)C[C@H]2/C=C/CCC[C@H](CO)O1` the value was -20.1% (active).
For `COc1cc(-c2nnc(-c3nc(-c4cc(OC)c(OC)c(OC)c4)n4ccccc34)o2)ccc1N` the value was 97.7% (inactive).
